G9a block = inhibitors of human histone lysine methyltransferase G9a | AID 504332 | Q96KQ7 | G9a H3K9 monomethylation, AlphaScreen, 2 h | 8.8% of 350,000 active | Potency, µM (series often up to 102 µM), for the others: at the highest dose activity, negative = inhibition, hits mostly inhibitors; also: potency is read from the fitted curve at half-maximal effect; % is scaled to controls: 0 for no effect and ±100 for the full control effect; nearly all actives have a fitted effect of over 75% in size
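Signal arises when biotinylated H3K9 peptide, once monomethylated, bridges streptavidin donor and antibody-captured acceptor beads. Enzyme at 20 nM was preincubated 15 min with test compounds; peptide 500 nM and SAM 20 uM then reacted for 2 h.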
JMJD2A Tudor inh = JMJD2A Tudor domain (human) inhibition; O75164; AlphaScreen JMJD2A-Tudor / H3K4me3 peptide binding; Potency, µM (series often up to 114 µM), for the others: at the top dose activity change, negative = inhibition, usual class: inhibitors; 4.4% of 390,000 active; also: potency is read from the fitted curve at half-maximal effect; % is scaled to controls: 0 for no effect and ±100 for the full control effect; nearly all actives have a fitted effect of over 50% in size
BAZ2B block = inhibitors of human BAZ2B bromodomain. AlphaScreen BAZ2B-H3K14Ac peptide displacement. Potency, µM (series often up to 114 µM), inactives show at the top dose activity change, negative = inhibition, usual class: inhibitors. 4.4% of 360,000 active. AID 504333; also: potency is read from the fitted curve at half-maximal effect; % is scaled to controls: 0 for no effect and ±100 for the full control effect; nearly all actives have a fitted effect of over 60% in size
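AlphaScreen displacement of biotin-H3(5-23)K14Ac peptide (50 nM final) from BAZ2B (50 nM final) in PBS pH 7.4, 0.01% Tween-20; complex preformed 30 min RT, then compounds (top 110 uM) 30 min RT, beads 20 min dark.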
Sfp PPTase inh = inhibitors of Bacillus subtilis Sfp phosphopantetheinyl transferase. Biochemical Sfp PPTase activity, qHTS. 3.5% of 310,000 active. Potency, µM, for inactives: largest response in the series, negative = inhibition, usual class: inhibitors. Q9F4F7;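 also: the enzyme is Sfp with the accession as filed and its product quenches rhodamine fluorescence; potency is read from the fitted curve at half-maximal effect; 0% = enzyme reaction without inhibitor and -100% = no enzyme wells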
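With Hepes-Na pH 7.6 buffer containing 10 mM MgCl2, Sfp (15 nM) modified BHQ-2-YbbR (12.5 uM) using rhodamine-CoA (5 uM). Two reads 30 minutes apart at 525/598 nm yielded each well's rate.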
HP1b chromo inh = blocks HP1-beta chromodomain binding to methylated histone tails; P83916; AlphaScreen HP1-beta / biotin-H3K9me3 peptide binding; Potency, µM (series often up to 114 µM), for the others: at the top dose activity change, negative = inhibition, actives largely listed as inhibitors; 0.56% of 390,000 active; AID 540317; also: potency is read from the fitted curve at half-maximal effect; nearly all actives have a fitted effect of over 70% in size
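AlphaScreen: HP1-beta (50 nM) preformed 30 min with biotin-H3(1-18)K9me3 peptide (50 nM) in PBS pH 7.4, 0.01% Tween-20. Compound added for 30 min at RT, then streptavidin donor/nickel chelate acceptor beads (10 ug/mL) for 30 min.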
12-hLO 8HQ R1 = blocks human 12-lipoxygenase product formation in cuvette; Potency, µM, hits mostly inhibitors; AID 2163; purified 12-hLO, cuvette UV 234 nm product formation; 60% of 35 active; shares compounds with BAZ2B block;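 active = compounds that slowed 12-hLO product formation enough to yield a measured IC50 potency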
Target sequence (P18054 whole entry, looked up): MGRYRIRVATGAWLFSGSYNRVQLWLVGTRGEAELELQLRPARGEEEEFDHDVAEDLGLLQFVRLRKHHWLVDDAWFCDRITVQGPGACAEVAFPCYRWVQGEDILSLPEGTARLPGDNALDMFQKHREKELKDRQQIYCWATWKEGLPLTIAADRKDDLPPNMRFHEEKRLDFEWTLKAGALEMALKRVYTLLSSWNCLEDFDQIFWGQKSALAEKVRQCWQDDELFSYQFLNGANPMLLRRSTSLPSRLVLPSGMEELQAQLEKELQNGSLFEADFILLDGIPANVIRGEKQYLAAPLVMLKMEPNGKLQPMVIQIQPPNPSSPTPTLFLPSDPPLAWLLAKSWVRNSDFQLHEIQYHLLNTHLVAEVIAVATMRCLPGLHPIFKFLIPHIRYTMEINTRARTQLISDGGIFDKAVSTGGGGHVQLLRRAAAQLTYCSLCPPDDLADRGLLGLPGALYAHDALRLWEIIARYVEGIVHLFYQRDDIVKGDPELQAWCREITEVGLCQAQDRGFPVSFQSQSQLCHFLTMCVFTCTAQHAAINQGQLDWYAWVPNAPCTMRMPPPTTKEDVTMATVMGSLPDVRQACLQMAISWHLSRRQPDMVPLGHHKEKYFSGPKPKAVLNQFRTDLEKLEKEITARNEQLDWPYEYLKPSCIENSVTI
JMJD2E inh-1 = JMJD2E demethylase inhibition by 8HQ compounds. shares compounds with BAZ2B block. JMJD2E demethylase, FDH-coupled NADH fluorescence. Potency, µM (highest dose often 57 µM), without a hit: at the top dose activity, negative = inhibition, hits mostly inhibitors. 89% of 130 active. AID 493212
ME-1 growth = ME-1 cell growth inhibition | shares compounds with BAZ2B block | ME-1 cell proliferation, ATP luminescence, 48 h | Potency, µM (top dose mostly 56.1 µM), for inactives: at the top dose activity change, negative = inhibition, hits mostly inhibitors | 20% of 140 active | AID 504370
JMJD2E inh-2 = confirmation of inhibitors of human JMJD2E demethylase. shares compounds with JMJD2A Tudor inh. Recombinant JMJD2E, FDH-coupled NADH fluorescence (FDH is formaldehyde dehydrogenase). Potency, µM (titrated, usually from 56.8 µM), for the others: top-dose activity change, negative = inhibition, most hits filed as inhibitors. 93% of 140 active. AID 2677
FDH counter = FDH (Pseudomonas putida) inhibition counter-screen | shares compounds with JMJD2A Tudor inh | FDH enzyme assay, NADH fluorescence kinetic | Potency, µM (titrated, usually from 56.7 µM), without a hit: at the highest dose activity, negative = inhibition, hits mostly inhibitors | 10% of 140 active
Starred values were filed as active, the others as inactive; i = inactive; ? = inconclusive; . = no result given; [ ] = remark or other dose. In the library only some 12% were active in any assay of this set; here they are far more common. Unless noted, calls follow the shape of the dose curve; as a rule, active = well fitted curve in the direction sought with a large enough effect; inconclusive = small, poorly fitted or top-dose-only effect, or another doubt; inactive = no such curve, though single readings can be large; an effect the other way counts as inactive or inconclusive.

SMILES | G9a block | JMJD2A Tudor inh | BAZ2B block | Sfp PPTase inh | HP1b chromo inh | JMJD2E inh-1 | others
COC(=O)c1ccc(C2c3c(oc4cc(C)c(C)cc4c3=O)C(=O)N2c2ccccn2)cc1 (stereo unspecified) | 6%[59 µM] | 5% | -1% | . | 31% | .
CCC(=O)NC(c1ccco1)c1cc(Br)c2cccnc2c1O (stereo unspecified) | 4%[12.7 µM] | . | 28µM* | . | . | 32µM* | 12-hLO 8HQ R1=2µM*
Cc1ccccc1NC(=S)N(CCN(C)C)C(C)c1ccccn1 (stereo unspecified) | 8% | -12% | ? | -4% | 38% | . | ME-1 growth=-9%[25.6 µM]
Oc1cccc2cc(C3CC3)cnc12 | . | . | . | . | . | 20µM* | JMJD2E inh-2=20µM*;FDH counter=-18%
Cc1ccc(NC(=O)CSc2nnc(C)c(=O)[nH]2)cc1 | 4%[59 µM] | -9% | -23% | . | 56% | .
CCC(=O)NC(c1cc(Cl)c2cccnc2c1O)C1CC1 (stereo unspecified) | 19%[12.7 µM] | 79µM* | 32µM* | . | 52% | 32µM* | 12-hLO 8HQ R1=1.6µM*
O=C(NCC(c1cccs1)N1CCOCC1)c1ccc([N+](=O)[O-])cc1 (stereo unspecified) | -9% | -10% | -1% | 4% | 12% | .
O=C(NC(=S)NC1CCCc2ccccc21)c1ccco1 (stereo unspecified) | -35% | -6% | -31% | -16% | 34% | .
CCCCn1c2ccc(C)cc2c2nnc(SCCN3CCCCC3)nc21 | ? | -22% | -1% | 2% | 39% | .
Cc1cnc2c(O)cccc2c1 | . | . | . | . | . | ? | JMJD2E inh-2=?;FDH counter=0%
CC(C)OCCCNC(=O)c1cc(-c2cccs2)nc2ccccc12 | 22%[0.501 µM] | 0% | 1% | -2% | 43% | .
CC(=O)C(=O)O | . | . | . | -13% | . | .
Cn1c(=O)c2c(nc(CN3CCN(c4ccccc4F)CC3)n2Cc2ccccc2F)n(C)c1=O | 2%[59 µM] | -14% | . | . | 23% | .
CSCC[C@H](NC(=O)[C@@H]1Cc2ccccc2CN1)C(=O)NC1CCCC1 | . | 0% | -20% | -5% | 20% | .
CN(C)c1cnc2c(O)cccc2c1 | . | . | . | . | . | 20µM* | JMJD2E inh-2=18µM*;FDH counter=-27%
Cc1c(Cl)cccc1NC(=S)N(CCN(C)C)C(C)c1ccccn1 (stereo unspecified) | -1% | -9% | 50µM* | -22% | 28% | . | ME-1 growth=-3%[25.6 µM]
O=C(Nc1cc2c3c(c1)CC(=O)N3CCC2)c1ccc(Br)o1 | ? | -18% | -27% | . | 14% | .
O=C1C(CCC(O)c2ccc(F)cc2)C(c2ccc(O)cc2)N1c1ccc(F)cc1 (stereo unspecified) | -9%[2.33 µM] | . | . | 15% | . | . | ME-1 growth=8%
CC(=O)NC(c1cc(F)c2cccnc2c1O)C1CC1 (stereo unspecified) | ? | 79µM* | 50µM* | . | 33% | 29µM* | 12-hLO 8HQ R1=i
COc1ccc(CNc2nc(-c3cccc(NS(C)(=O)=O)c3)nc3ccccc23)c(OC)c1 | 5%[0.501 µM] | . | . | -3% | . | .
CCC(=O)NC(c1cc(Cl)c2cccnc2c1O)C(C)C (stereo unspecified) | 26%[12.7 µM] | ? | 79µM* | . | 9% | 20µM* | 12-hLO 8HQ R1=1.2µM*
Oc1ccc(COC2CCCC2)c2cccnc12 | -31%[12.7 µM] | . | 13µM* | . | . | 6.3µM* | JMJD2E inh-2=6.3µM*;FDH counter=-9%
CSCC[C@H](NC(=O)[C@H](CCCNC(=N)N)NC(=O)[C@H](Cc1ccc(O)cc1)NC(=O)[C@@H]1CCCN1C(=O)CNC(=O)[C@H](CCC(=O)O)NC(=O)[C@H](CC(=O)O)NC(=O)[C@H](CCCCN)NC(=O)[C@H](CCCCN)NC(=O)[C@H](CCC(=O)O)NC(=O)[C@H](C)N)C(=O)N[C@@H](CCC(=O)O)C(=O)N[C@@H](Cc1cnc[nH]1)C(=O)N[C@@H](Cc1ccccc1)C(=O)N[C@@H](CCCNC(=N)N)C(=O)N[C@@H](Cc1c[nH]c2ccccc12)C(=O)NCC(=O)N[C@@H](CO)C(=O)N1CCC[C@H]1C(=O)N1CCC[C@H]1C(=O)N[C@@H](CCCCN)C(=O)N[C@@H](CC(=O)O)C(=O)O | . | . | . | 8% | . | .
C/C=C/C1=Cc2ccccc2C(C(C(=O)OC)C(=O)OC)N1C(=O)OC (stereo unspecified) | . | . | . | 10% | . | .
Oc1ccc(COc2cccc3ccccc23)c2cccnc12 | ? | . | 56µM* | . | . | 10µM* | JMJD2E inh-2=10µM*;FDH counter=-18%

Bioassay records: PubChem BioAssay, National Center for Advancing Translational Sciences (NCATS)
